Only some compounds are listed: those with a hit (about 2.7% of all), similar ones and a draw of the others.
MPTP block: mitochondrial permeability transition pore inhibitors, primary screen, biochemical, isolated mouse mitochondria, absorbance. AID 602449, 2012. Ca2+ swelling absorbance, 30 min. 360,000 tested, 1.4% active. inhibition, % at 10 µM;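 active means inhibition of 50% or more, scaled per plate between neutral and stimulator controls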;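 further: 0% = DMSO wells given calcium and 100% = 1 mM EGTA wells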
TAG inh: inhibitors of triacylglycerol accumulation, primary screen, cell-based, uHTS, fluorescence, H9c2 | H9c2 cells, Nile Red lipid (TAG) fluorescence; cells loaded with 200 µM oleic acid | inhibition, % at 12.5 µM | 230,000 tested, 0.66% active | AID 651582, 2012;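 active means pattern-corrected inhibition of lipid staining of at least 50% with the nuclear-stain viability signal not falling by more than 50%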;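 further: 0% = DMSO wells and 100% = triacsin C control wells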
NadD inh: inhibitors of S. aureus NadD, primary screen, biochemical, colorimetric, uHTS; Nicotinate-nucleotide adenylyltransferase NadD (Staphylococcus aureus N315); purified NadD enzyme, colorimetric absorbance read-out; inhibition, % at 20 µM; 360,000 tested, 0.78% active; AID 602399, 2012; in the data active means inhibition above about 26%
aDG glyco up: activators of alpha-DG glycosylation, primary screen, uHTS, Pro5-aDG cells, AlphaScreen | alpha-DG glycosylation AlphaScreen (IIH6); 0% Pro5, 100% B10-LARGE cell signal | 360,000 tested, 0.22% active | activation, % at 10 µM;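 active means activation of at least 8% versus controls, or a plate z-score of at least 8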;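 further: Pro5 are CHO cells carrying HIG-tagged alpha-DG that lacks glycosylation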
MPTP counter: fluorescence retest of MPTP screen hits in isolated mitochondria, single concentration; membrane potential, Rhodamine 123 fluorescence; AID 624504, 2012; inhibition, % at 10 µM; shares compounds with MPTP block; 5,000 tested, 78% active; in the data active means inhibition above about 22%;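 further: 0% = DMSO vehicle and 100% = positive control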
MPTP swell DR: mitochondrial permeability transition pore inhibitors, dose response, biochemical, absorbance, uHTS hits; shares compounds with MPTP block; isolated mitochondria swelling; IC50, µM; 780 tested, 58% active; AID 651561, 2012; in the data active means IC50 below about 20 µM
MPTP cs DR: fluorescent counter-screen in isolated mitochondria, dose response, counter-screen for MPTP inhibitor project, biochemical, fluorescence, uHTS hits. shares compounds with MPTP block. isolated mitochondria counterscreen, fluorescence read-out. IC50, µM. 780 tested, 49% active. AID 651564, 2012; in the data active means IC50 below about 80 µM
The depositor's hits bear a star; i = inactive; / = not tested or not shown.

SMILES	MPTP block	TAG inh	NadD inh	aDG glyco up	MPTP counter	others
CCOC(=O)c1cc([N+](=O)[O-])sc1NC(=O)c1ccc(S(=O)(=O)N2CC3(C)CC2CC(C)(C)C3)cc1 (configuration not stated)	91*	/	1	0	4	MPTP swell DR=2.4*;MPTP cs DR=<2.5*
CCOc1ccccc1NC(=O)CSc1nc2nc(-c3cccs3)cc(C(F)(F)F)c2c(=O)[nH]1	69*	7	13	0	55*
Cc1ccc2nc(Cl)c(/C=N/NC(=O)c3ccccc3O)cc2c1	65*	/	25	0	76*
COc1ccc(NC(=O)NCc2ccc(Cl)cc2)cc1	0	-16	2	0	/
CCCCCC(=O)N1C[C@H](n2cc(C3CC3)nn2)[C@@H](O)C[C@@H]1c1ccccc1	1	5	5	0	/
Cc1ccc2nc(C(Cl)(Cl)Cl)nc(N/N=C/c3ccc([N+](=O)[O-])cc3)c2c1	94*	33	24	1	9	MPTP swell DR=i;MPTP cs DR=11*
CSC1=NSC2=NC(=O)/C(=C\c3ccc(OC(=O)c4ccco4)cc3)C(=N)N12	-1	/	13	0	/
COc1ccc(OC)c(NC(=O)c2cc(-c3cc(Cl)ccc3O)n[nH]2)c1	85*	4	15	0	61*
Cc1ccccc1NC(=O)CON=C(N)c1ccccc1	-1	-6	-3	0	/
CC(C)CC(=O)NC(Nc1ccc([N+](=O)[O-])cc1)C(Cl)(Cl)Cl (configuration not stated)	90*	/	-4	0	96*
COCc1cc(C)nc(OCC(=O)N/N=C/c2cc(C)n(-c3c(C)cccc3C)c2C)c1C#N	56*	/	21	0	0	MPTP swell DR=7.9*;MPTP cs DR=>80
CCOC(=O)c1cccc(NC(=O)CCc2nc(-c3ccccc3F)no2)c1	-5	-23	-11	0	/
CC(=O)NC(Cc1c[nH]c2ccccc12)C(=O)N/N=C/c1ccccc1 (configuration not stated)	0	13	-2	0	/
CCCCn1nnnc1C(c1cc2ccccc2o1)N(C)Cc1ccc(Cl)cc1 (configuration not stated)	0	/	16	0	/
CCc1ccc(S(=O)(=O)/N=C2\C=C(Nc3ccc(C(=O)O)cc3)C(=O)c3ccccc32)cc1	5	/	-1	0	/
Cc1cc2c(NC(=O)Nc3ccc(C(C)(C)C)cc3)cccc2nn1	85*	0	-3	1	81*
CCN1CCN(c2nc(N)c([N+](=O)[O-])c(Nc3ccc(C)c(C)c3)n2)CC1	81*	/	-4	2	-2	MPTP swell DR=i;MPTP cs DR=77*
CCNC(=O)C1(C)CCN(C(=O)c2cccnc2SC)C1 (configuration not stated)	-1	-13	-1	1	/
CC(C)C(C)NC(=O)COc1ccc(Sc2ccc(OCC(=O)NC(C)C(C)C)cc2)cc1 (configuration not stated)	79*	/	7	5	89*
CC(C)(C)NS(=O)(=O)c1ccc(NC(=O)c2cc(-c3ccccc3)nc3ccccc23)cc1	13	/	18	0	/
O=[N+]([O-])C1C(c2ccccc2)C12c1ccccc1-c1ccccc12 (configuration not stated)	1	109	1	0	/
O=C1N/C(=C\c2ccc(O)cc2)C(=O)c2ccccc21	73*	/	-1	0	-7
CCOC(=O)c1sc(NC(=O)Nc2cccc(Cl)c2)cc1C	79*	/	-3	0	49*
Cc1ccc(O)c(-c2cc(C(F)(F)F)[nH]n2)c1	63*	/	-1	0	67*
CCSc1ncc(Cl)c(C(=O)Nc2ccccc2Cl)n1	0	/	-5	0	/
CCCn1c(CN2CCN(c3cccc(Cl)c3)CC2)nc2c1c(=O)n(C)c(=O)n2C	78*	-10	2	1	80*
CN(Cc1ccccc1)C(=O)c1csc(COCCO)n1	0	-10	-8	0	/
O=[N+]([O-])c1ccc2nc(-c3ccncc3)[nH]c2c1	3	-3	-4	0	/
O=C(Nc1ccncc1)c1ccc2c(c1)C(=O)N(C1CCCCC1)C2=O	91*	5	2	1	97*

Source: PubChem BioAssay (Sanford-Burnham Center for Chemical Genomics)
